Holding throughout (assay): DAPPL (digital affinity profiling via proximity ligation, sequencing); 10 mM Tris-HCl pH 7.5, 50 mM NaCl, 1 mM DTT, 4% glycerol, room temperature, 30 min; GST-TFs on glutathione beads, 16-mer random dsDNA library, 0.1% formaldehyde crosslink after washing; high values mean tight binding
Assay [1] addresses T1, FLI1 (Homo sapiens, UniProt Q01543 1-452).
T1 sequence: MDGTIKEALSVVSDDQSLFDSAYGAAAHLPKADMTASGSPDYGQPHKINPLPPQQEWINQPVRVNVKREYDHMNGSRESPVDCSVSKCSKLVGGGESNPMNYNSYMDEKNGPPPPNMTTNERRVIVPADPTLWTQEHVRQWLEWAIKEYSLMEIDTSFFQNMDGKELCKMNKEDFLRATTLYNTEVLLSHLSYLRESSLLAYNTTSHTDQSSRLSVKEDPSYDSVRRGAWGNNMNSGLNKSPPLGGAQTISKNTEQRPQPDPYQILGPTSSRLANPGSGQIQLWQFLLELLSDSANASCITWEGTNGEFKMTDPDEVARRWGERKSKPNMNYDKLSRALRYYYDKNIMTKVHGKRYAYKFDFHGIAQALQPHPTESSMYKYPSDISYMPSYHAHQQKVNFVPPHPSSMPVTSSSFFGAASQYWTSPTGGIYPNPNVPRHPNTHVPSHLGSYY
As to conditions: protein: recombinant; tags: N-terminal GST; dsDNA, one strand shown. The gist of the method: (§1)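 Human transcription factors were made in yeast as GST fusions, captured on glutathione beads and barcoded with DNA. With a tag-only sample included, the pool was incubated with 200 nmole of a random double-stranded 16-mer DNA library in Tris/NaCl/DTT/glycerol buffer at room temperature for 30 min, then crosslinked with 0.1% formaldehyde after washing, ligated by proximity, amplified and sequenced. For binding signal, each hexamer's read frequency for a factor is divided by its frequency for the tag-only sample.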

The target of assay [2] is T2, ELK1 (Homo sapiens, UniProt P19419 1-428).
T2 sequence: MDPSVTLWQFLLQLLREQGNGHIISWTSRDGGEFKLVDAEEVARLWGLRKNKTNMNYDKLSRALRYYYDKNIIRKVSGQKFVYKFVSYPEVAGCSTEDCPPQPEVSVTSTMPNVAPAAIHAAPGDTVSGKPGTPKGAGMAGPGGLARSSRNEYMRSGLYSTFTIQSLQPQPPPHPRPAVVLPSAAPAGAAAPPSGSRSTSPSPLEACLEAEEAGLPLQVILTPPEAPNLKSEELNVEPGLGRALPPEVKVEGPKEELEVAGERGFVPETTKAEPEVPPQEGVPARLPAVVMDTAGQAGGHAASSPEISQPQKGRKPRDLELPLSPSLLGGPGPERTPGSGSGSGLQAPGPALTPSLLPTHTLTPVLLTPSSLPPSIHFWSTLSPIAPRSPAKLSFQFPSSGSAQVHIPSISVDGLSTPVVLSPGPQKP
As to conditions: protein: recombinant; tags: N-terminal GST; dsDNA, one strand shown. The gist of the method: as §1

The target in assay [3] is T3, GABPA (Homo sapiens, UniProt Q06546 1-454).
T3 sequence: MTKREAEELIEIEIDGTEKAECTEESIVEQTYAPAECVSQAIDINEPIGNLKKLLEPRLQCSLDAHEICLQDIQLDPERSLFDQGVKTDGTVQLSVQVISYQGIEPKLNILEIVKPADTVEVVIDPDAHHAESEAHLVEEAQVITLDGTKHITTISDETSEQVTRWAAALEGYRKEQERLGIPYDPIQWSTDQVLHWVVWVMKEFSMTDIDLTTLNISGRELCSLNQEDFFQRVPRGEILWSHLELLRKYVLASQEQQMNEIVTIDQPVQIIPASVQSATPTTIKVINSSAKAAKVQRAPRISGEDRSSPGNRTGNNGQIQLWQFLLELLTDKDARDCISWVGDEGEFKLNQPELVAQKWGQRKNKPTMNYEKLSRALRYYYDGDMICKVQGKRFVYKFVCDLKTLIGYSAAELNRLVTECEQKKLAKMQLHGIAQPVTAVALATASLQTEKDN
As to conditions: protein: recombinant; tags: N-terminal GST; dsDNA, one strand shown. In outline:
as §1

Assay [4] concerns the target T4, ERG (Homo sapiens, UniProt P11308 1-479).
T4 sequence: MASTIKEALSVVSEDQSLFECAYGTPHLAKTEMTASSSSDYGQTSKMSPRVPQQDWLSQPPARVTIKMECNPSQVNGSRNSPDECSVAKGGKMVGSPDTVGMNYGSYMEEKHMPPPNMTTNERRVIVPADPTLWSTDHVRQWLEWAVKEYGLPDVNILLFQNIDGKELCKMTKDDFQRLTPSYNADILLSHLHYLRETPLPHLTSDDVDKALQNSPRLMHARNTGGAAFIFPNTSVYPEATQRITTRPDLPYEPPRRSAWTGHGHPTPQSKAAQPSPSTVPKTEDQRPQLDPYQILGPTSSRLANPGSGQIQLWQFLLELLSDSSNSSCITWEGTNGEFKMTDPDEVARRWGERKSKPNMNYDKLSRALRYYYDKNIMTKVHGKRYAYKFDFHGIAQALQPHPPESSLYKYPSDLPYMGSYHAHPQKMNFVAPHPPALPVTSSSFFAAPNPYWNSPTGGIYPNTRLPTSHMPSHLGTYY
As to conditions: protein: recombinant; tags: N-terminal GST; dsDNA, one strand shown. In outline:
as §1

Assay [5] addresses ELF1 (Homo sapiens, UniProt P32519 1-619). As to conditions: protein: recombinant; tags: N-terminal GST; dsDNA, one strand shown. The gist of the method: as §1
Assay [6] has as its target T5, EHF (Homo sapiens, UniProt Q9NZC4 1-300).
T5 sequence: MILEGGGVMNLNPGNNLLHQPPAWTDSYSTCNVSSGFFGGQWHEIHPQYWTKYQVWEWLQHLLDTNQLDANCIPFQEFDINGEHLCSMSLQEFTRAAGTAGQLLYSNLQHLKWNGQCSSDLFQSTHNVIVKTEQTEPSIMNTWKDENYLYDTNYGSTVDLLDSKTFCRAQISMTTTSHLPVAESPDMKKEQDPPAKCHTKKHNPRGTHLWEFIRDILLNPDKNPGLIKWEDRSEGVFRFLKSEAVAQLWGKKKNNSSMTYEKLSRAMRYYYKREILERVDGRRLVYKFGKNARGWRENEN
As to conditions: protein: recombinant; tags: N-terminal GST; dsDNA, one strand shown. The gist of the method: as §1

Assay [7] deals with SPI1 (Homo sapiens, UniProt P17947 1-270). As to conditions: protein: recombinant; tags: N-terminal GST; dsDNA, one strand shown. In outline: as §1
Assay [8] concerns the target SPIB (Homo sapiens, UniProt Q01892 1-262). As to conditions: protein: recombinant; tags: N-terminal GST; dsDNA, one strand shown. In outline:
as §1

Assay [9] has as its target T6, ELK3 (Homo sapiens, UniProt P41970 1-407).
T6 sequence: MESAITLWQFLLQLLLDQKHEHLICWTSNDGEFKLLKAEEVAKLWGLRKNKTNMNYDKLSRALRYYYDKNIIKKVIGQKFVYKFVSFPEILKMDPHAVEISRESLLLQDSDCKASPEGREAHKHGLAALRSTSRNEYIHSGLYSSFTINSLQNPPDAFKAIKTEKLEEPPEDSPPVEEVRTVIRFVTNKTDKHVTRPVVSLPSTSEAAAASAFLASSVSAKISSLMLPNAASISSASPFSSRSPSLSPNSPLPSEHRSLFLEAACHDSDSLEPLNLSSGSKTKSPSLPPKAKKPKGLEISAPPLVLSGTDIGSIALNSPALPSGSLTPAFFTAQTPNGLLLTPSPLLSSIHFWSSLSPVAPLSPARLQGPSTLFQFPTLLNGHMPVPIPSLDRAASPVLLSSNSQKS
As to conditions: protein: recombinant; tags: N-terminal GST; dsDNA, one strand shown. In outline:
as §1

Assay [10] has as its target T7, FEV (Homo sapiens, UniProt Q99581 1-238).
T7 sequence: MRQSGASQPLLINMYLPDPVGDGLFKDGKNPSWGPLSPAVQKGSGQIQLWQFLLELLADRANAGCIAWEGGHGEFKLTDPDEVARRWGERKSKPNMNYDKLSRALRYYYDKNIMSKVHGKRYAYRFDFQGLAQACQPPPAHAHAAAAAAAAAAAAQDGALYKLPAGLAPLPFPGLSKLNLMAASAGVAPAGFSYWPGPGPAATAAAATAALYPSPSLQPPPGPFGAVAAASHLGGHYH
As to conditions: protein: recombinant; tags: N-terminal GST; dsDNA, one strand shown. In outline: as §1

Assay [11] addresses ETV5 (Homo sapiens, UniProt P41161 1-510). As to conditions: protein: recombinant; tags: N-terminal GST; dsDNA, one strand shown. In outline:
as §1

In assay [12] the target is HSF1 (Homo sapiens, UniProt Q00613 1-529). As to conditions: protein: recombinant; tags: N-terminal GST; chain copies: 3; dsDNA, one strand shown. In outline:
as §1

Assay [13] addresses T8, SPIC (Homo sapiens, UniProt Q8N5J4 1-248).
T8 sequence: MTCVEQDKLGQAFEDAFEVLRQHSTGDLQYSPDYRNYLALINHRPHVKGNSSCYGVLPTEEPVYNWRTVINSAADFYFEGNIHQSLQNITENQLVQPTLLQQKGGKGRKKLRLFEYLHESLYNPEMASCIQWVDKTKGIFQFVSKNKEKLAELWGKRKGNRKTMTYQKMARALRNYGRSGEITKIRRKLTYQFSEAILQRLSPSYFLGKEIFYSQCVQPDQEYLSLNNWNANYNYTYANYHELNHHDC
As to conditions: protein: recombinant; tags: N-terminal GST; dsDNA, one strand shown. In outline:
as §1

The target of assay [14] is ELF4 (Homo sapiens, UniProt Q99607 1-663). As to conditions: protein: recombinant; tags: N-terminal GST; dsDNA, one strand shown. In outline:
as §1

Assay [15] addresses T9, ELK4 (Homo sapiens, UniProt P28324-2 1-405).
T9 sequence: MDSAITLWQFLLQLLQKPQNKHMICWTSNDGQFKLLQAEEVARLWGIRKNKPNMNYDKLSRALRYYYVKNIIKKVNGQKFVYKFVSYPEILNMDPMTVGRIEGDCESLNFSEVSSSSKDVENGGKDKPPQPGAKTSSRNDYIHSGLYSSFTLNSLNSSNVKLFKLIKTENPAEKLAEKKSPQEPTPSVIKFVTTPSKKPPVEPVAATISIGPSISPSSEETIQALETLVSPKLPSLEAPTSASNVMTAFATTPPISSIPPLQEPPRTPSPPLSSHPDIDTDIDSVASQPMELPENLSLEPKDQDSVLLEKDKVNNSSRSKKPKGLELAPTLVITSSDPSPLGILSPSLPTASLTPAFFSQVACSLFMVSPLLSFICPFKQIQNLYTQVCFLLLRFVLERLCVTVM
As to conditions: protein: recombinant; tags: N-terminal GST; dsDNA, one strand shown. In outline:
as §1

Assay [16] has as its target T10, ETV2 (Homo sapiens, UniProt O00321 1-342).
T10 sequence: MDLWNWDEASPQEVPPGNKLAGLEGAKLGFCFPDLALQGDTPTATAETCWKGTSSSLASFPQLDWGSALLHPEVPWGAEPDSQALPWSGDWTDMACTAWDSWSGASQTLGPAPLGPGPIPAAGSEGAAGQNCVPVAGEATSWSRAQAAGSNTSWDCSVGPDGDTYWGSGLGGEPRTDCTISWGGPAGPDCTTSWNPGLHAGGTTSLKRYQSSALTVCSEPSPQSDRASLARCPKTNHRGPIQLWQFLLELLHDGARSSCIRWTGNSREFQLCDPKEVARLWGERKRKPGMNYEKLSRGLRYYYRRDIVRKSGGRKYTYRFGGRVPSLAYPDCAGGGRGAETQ
As to conditions: protein: recombinant; tags: N-terminal GST; dsDNA, one strand shown. The gist of the method: as §1

The target in assay [17] is T11, ELF3 (Homo sapiens, UniProt P78545 1-371).
T11 sequence: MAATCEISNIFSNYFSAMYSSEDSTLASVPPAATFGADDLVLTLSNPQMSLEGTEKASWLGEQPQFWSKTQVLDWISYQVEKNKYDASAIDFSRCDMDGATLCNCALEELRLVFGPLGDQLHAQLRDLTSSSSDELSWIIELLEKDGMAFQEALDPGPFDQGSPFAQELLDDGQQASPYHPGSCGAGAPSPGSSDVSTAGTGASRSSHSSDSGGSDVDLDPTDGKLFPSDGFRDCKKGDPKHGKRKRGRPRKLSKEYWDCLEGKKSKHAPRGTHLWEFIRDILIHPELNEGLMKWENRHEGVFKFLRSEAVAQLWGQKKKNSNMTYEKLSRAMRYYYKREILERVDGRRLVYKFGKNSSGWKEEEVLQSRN
As to conditions: protein: recombinant; tags: N-terminal GST; dsDNA, one strand shown. The gist of the method: as §1

Assay [18] deals with CRX (Homo sapiens, UniProt O43186 1-299). As to conditions: protein: recombinant; tags: N-terminal GST; dsDNA, one strand shown. The gist of the method: as §1
CRX, sequence (O43186 whole entry): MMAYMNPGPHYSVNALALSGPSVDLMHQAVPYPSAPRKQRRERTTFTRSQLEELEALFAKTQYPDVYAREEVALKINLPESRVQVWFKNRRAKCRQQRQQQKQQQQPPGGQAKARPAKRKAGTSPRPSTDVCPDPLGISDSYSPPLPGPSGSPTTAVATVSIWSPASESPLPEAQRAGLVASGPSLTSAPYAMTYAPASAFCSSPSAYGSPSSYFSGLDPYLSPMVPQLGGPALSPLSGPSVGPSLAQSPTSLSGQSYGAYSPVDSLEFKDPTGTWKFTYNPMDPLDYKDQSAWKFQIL
The target of assay [19] is ETV1 (Homo sapiens, UniProt P50549 1-477). As to conditions: protein: recombinant; tags: N-terminal GST; dsDNA, one strand shown. The gist of the method: as §1
ETV1, sequence (P50549 whole entry): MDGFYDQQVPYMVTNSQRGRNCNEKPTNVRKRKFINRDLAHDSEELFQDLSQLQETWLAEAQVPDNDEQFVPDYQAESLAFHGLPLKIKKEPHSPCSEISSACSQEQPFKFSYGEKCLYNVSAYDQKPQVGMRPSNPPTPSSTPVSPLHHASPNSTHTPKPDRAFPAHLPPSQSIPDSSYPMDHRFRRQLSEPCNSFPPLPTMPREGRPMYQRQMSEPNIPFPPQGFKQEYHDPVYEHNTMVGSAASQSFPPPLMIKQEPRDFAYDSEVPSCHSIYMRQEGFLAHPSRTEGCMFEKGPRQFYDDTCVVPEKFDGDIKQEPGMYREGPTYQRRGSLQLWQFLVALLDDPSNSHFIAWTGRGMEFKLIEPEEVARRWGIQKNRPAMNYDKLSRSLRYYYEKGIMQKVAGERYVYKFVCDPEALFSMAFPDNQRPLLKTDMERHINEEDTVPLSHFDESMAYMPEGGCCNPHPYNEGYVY

SPIB, sequence (Q01892 whole entry): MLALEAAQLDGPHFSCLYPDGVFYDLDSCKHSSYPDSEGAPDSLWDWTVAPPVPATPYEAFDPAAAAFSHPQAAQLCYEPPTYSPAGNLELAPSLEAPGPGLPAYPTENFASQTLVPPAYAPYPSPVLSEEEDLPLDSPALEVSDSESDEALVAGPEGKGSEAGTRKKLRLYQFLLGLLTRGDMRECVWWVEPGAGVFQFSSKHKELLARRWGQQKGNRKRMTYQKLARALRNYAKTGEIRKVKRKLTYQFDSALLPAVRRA
HSF1, sequence (Q00613 whole entry): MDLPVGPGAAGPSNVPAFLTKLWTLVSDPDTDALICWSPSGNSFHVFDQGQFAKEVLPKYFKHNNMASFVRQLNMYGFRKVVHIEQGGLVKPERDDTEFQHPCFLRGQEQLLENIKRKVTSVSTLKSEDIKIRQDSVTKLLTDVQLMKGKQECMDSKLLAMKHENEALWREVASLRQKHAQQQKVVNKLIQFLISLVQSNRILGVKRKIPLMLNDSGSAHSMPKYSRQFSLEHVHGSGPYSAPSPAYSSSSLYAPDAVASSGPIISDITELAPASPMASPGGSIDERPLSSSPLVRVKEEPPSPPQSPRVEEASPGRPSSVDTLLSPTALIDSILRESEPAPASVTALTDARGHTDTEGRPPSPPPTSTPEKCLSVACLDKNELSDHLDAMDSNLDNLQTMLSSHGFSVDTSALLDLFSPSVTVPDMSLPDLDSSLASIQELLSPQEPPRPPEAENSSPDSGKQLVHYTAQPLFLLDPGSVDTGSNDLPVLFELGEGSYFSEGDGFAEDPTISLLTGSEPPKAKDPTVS
ELF4, sequence (Q99607 whole entry): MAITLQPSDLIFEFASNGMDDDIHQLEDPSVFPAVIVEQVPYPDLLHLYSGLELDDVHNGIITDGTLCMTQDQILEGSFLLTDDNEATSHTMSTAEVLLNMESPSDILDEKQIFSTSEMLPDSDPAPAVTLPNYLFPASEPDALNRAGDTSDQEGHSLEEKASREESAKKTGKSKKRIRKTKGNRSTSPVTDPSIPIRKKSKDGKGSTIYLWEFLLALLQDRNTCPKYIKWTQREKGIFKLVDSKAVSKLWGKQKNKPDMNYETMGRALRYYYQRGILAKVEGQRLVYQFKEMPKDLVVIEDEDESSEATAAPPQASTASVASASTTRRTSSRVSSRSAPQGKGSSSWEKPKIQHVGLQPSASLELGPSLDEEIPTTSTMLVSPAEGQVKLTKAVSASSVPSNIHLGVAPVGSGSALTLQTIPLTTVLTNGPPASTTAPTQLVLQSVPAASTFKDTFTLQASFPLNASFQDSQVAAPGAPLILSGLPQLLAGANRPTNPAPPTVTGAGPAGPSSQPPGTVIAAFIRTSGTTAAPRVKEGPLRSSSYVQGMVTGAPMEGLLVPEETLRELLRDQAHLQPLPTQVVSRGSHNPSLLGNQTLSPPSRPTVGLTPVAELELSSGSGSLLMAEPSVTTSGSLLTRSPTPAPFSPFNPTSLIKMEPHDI
ELF1, sequence (P32519 whole entry): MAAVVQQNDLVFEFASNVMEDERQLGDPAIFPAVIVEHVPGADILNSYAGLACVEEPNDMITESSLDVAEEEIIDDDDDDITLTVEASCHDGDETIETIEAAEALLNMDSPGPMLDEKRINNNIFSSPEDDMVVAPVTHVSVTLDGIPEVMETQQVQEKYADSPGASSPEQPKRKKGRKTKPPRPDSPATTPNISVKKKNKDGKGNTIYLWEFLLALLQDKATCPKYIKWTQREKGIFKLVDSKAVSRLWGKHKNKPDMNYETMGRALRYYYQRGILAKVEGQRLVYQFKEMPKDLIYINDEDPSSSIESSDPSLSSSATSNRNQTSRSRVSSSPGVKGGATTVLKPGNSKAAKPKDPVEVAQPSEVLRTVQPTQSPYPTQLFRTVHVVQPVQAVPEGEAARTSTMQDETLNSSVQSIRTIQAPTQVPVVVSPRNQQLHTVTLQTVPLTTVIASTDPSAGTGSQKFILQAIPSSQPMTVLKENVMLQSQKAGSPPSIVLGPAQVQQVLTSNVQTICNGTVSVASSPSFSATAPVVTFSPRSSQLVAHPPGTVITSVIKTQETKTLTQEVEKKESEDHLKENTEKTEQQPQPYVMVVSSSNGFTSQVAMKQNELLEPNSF
ETV5, sequence (P41161 whole entry): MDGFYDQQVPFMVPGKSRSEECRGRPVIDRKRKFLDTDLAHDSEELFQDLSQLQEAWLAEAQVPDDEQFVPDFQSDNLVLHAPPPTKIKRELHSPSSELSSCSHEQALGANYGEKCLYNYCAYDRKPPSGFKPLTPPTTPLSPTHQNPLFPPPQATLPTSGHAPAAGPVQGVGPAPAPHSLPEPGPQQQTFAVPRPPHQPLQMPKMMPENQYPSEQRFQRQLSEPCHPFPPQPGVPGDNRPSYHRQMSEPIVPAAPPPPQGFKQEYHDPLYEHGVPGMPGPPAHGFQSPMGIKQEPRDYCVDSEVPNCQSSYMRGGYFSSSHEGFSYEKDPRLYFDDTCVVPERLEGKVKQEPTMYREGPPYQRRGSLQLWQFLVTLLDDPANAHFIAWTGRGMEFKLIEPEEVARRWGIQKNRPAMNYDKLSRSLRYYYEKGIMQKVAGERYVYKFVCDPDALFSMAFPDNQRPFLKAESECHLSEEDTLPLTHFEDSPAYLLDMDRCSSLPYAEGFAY

On to TTGCGG, for which the binding signal in assay [1] is 1.37 fold enrichment (6-mer frequency, TF over GST control); in assay [2] it was 1.14 fold enrichment (6-mer frequency, TF over GST control); in assay [3], 1.21 fold enrichment (6-mer frequency, TF over GST control); in assay [4], 1.28 fold enrichment (6-mer frequency, TF over GST control); in assay [5] it was 1.38 fold enrichment (6-mer frequency, TF over GST control); in assay [6] it was 1.3 fold enrichment (6-mer frequency, TF over GST control). Moreover, the binding signal in assay [7] is 1.61 fold enrichment (6-mer frequency, TF over GST control); in [8], 1.2 fold enrichment (6-mer frequency, TF over GST control); in assay [9], 1.26 fold enrichment (6-mer frequency, TF over GST control); in assay [10], 1.19 fold enrichment (6-mer frequency, TF over GST control); in assay [11], 1.36 fold enrichment (6-mer frequency, TF over GST control); in [12], 1.04 fold enrichment (6-mer frequency, TF over GST control). Further, the binding signal in [13] was 1.47 fold enrichment (6-mer frequency, TF over GST control); in assay [14], 1.3 fold enrichment (6-mer frequency, TF over GST control); in assay [15], 1.2 fold enrichment (6-mer frequency, TF over GST control); in [16] it was 1.31 fold enrichment (6-mer frequency, TF over GST control); in assay [17], 1.42 fold enrichment (6-mer frequency, TF over GST control); in [18] it was 1.05 fold enrichment (6-mer frequency, TF over GST control). Besides, the binding signal in assay [19] is 1.27 fold enrichment (6-mer frequency, TF over GST control).

Values taken from publication PMC7862700, “An all-to-all approach to the identification of sequence-specific readers for epigenetic DNA modifications on cytosine”.
